Screening results from PubChem.
RORgamma inh: inhibitors of mouse ROR gamma transcriptional activity; hit rate 5.4% among 310,000; Drosophila S2 Gal4-RORgamma UAS-luciferase reporter, 20 h; P51450; AID 2551; Potency, µM (titrated, usually from 53.6 µM), actives largely listed as inhibitors; note: nearly all actives have a fitted effect of over 60% in size
Target sequence (P51450 whole entry, looked up, the tested form may be a part): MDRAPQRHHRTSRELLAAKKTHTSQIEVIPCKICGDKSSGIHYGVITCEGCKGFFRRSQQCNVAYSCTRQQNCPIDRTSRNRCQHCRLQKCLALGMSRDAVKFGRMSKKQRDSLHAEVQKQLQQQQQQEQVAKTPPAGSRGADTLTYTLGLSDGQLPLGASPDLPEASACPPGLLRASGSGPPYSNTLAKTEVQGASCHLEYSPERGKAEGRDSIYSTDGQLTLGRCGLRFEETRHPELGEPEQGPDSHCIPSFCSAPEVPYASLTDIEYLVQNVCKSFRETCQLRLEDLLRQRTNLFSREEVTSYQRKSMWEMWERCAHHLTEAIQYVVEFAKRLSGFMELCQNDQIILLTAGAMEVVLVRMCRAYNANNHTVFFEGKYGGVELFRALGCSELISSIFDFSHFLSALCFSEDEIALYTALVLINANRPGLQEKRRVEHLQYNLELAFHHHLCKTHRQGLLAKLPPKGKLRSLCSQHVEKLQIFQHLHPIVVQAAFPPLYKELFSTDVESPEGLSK
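Compounds are pin-transferred onto Drosophila Schneider cells expressing a copper-inducible Gal4–ROR gamma transactivation domain fusion. After 1 hr, copper sulfate is added to 700 uM final; luciferase is read 20 hr later.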
Coupling enz: counter-screen for Giardia aldolase inhibitors: coupling enzyme system; coupling enzyme system counterscreen, AmpLite Red fluorescence; activity change, negative = inhibition, % at 58.2 µM, hits read low; hit rate 0.67% among 290,000; in the data active = activity change below about -30%
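Compounds tested against the coupling enzymes alone at 57.5 uM final; readout was AmpLite Red fluorescence (525/598 nm) after 20 min at RT.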
ELG1 repair inh: blocks ELG1-dependent DNA repair in HEK293T cells; HEK293T ELG1-luciferase reporter, luminescence, 16 h; DNA damage induced by 5-fluorouridine; Potency, µM (highest dose often 46.1 µM), most hits filed as inhibitors; hit rate 2.3% among 330,000; AID 504467; note: nearly all actives have a fitted effect of over 55% in size
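In this reporter screen, reduction of luminescence relative to DMSO vehicle indicated activity. Compounds and 5-fluorouridine were added together to 2,000 cells per well, incubated for 16 hr at 37 °C, then developed with ONE-Glo.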
VP16 counter: inhibits Gal4-VP16 luciferase reporter, ROR gamma counter-screen | Drosophila S2 Gal4-VP16 UAS-luciferase, luminescence, 20 h | hit rate 3.5% among 310,000 | Potency, µM (top dose mostly 53.6 µM), actives largely listed as inhibitors | AID 2546;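 note: Gal4-VP16 expression switched on by copper sulfate through the metallothionein promoter; nearly all actives have a fitted effect of over 50% in size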
TSHR antag: antagonists of human thyroid stimulating hormone receptor. P16473. TSHR-expressing cells, TSH-stimulated cAMP HTRF, 2 h; hits give low values. activity change, negative = inhibition, % at 11.5 µM. hit rate 0.2% among 330,000. AID 504810;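 active = activity change below a set negative limit, meaning inhibition stronger than a set level, cut at about -70% in these data; inconclusive = activity change between two set negative limits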
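Antagonism was scored as loss of TSH-driven cAMP in TSHR cells, stimulated with 4nM TSH (EC80) for 2 hours at 37 deg C and detected by homogeneous HTRF competition immunoassay.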
Each line names hits and unclear results; the compound was inactive in the other large screens. Compounds with a hit are over-represented: about 8% of the library has one in this group of screens. Unless noted, calls come from the whole dose curve; as a rule, active = well fitted curve in the direction sought with a large enough effect; inconclusive = small, poorly fitted or top-dose-only effect, or another doubt; inactive = no such curve, though single readings can be large; an effect the other way counts as inactive or inconclusive.

CNC(=S)N/N=C(\C)c1ccccc1	RORgamma inh 3.98µM, ELG1 repair inh inconclusive, VP16 counter 15.8µM
COc1ccc(O[C@H]2C=C[C@@H](c3ccccc3)O[C@H]2COC(=O)CC/C(C)=N\O[C@@H](C)c2cn([C@H]3COC[C@H]3O)nn2)cc1	none (no result: ELG1 repair inh, TSHR antag)
CCCCc1c(C)nn(-c2nnc3c4ccccc4n(CC)c3n2)c1C	RORgamma inh 1.8µM, ELG1 repair inh inconclusive, VP16 counter 4µM
O=C(CN1CCC(n2nnc3cc(F)ccc32)CC1)N1CCc2ccccc2C1	ELG1 repair inh 21µM
COc1cc(CNCc2cc(OC)ccc2OC)cc(OC)c1	none
CCOC(=O)c1cccc(N2CC3CNC(=O)C2(C(=O)OC)N3C)c1 (stereo not given)	none (no result: RORgamma inh, Coupling enz, VP16 counter)
COc1cc2[nH]c(=S)nc(NCc3ccc(C)cc3)c2cc1OC	RORgamma inh 6.3µM, VP16 counter 18µM
O=C(CSc1nc2c(cnn2-c2cccc(Cl)c2)c(=O)[nH]1)NCCC1=CCCCC1	ELG1 repair inh inconclusive (no result: RORgamma inh, Coupling enz, VP16 counter)
COc1cc(C(=O)N[C@H](C(=O)NC2CCCCCC2)C(C)C)cc(OC)c1OC	none
Cn1cccc1C(=O)N1CCC2(CCN(C(=O)Nc3ccccc3)CC2)CC1	none (no result: ELG1 repair inh, TSHR antag)
Cn1c(C(=O)c2ccccc2[N+](=O)[O-])nc2ccccc21	Coupling enz -30.2
C[C@@H](C(=O)NCc1nc2ccccc2[nH]1)[C@@H]1C[C@@]1(C)[C@@H](NC(=O)OCc1ccccc1)c1ccccc1	none (no result: ELG1 repair inh, TSHR antag)
CN(C)/C=N/C(=S)Nc1ccc(Cl)cc1Cl	RORgamma inh 13µM, ELG1 repair inh inconclusive
CC(=O)NNC(=S)NCCc1ccccc1	RORgamma inh 11.2µM
Cc1cccc(C)c1NC(=S)NN(Cc1ccccc1)c1ccccc1	RORgamma inh 5µM, VP16 counter inconclusive
NC(=S)N/N=C/c1ccccc1OC(=O)c1cc2ccccc2oc1=O	RORgamma inh 7.1µM, ELG1 repair inh inconclusive, VP16 counter 7.1µM
CC(=O)n1cc([C@H]2C=C(C(=O)Nc3ccccc3)O[C@@H](OCc3ccc(CO)cc3)C2)c2ccccc21	ELG1 repair inh 9.2µM
N#C/C(=C(/O)COc1ccc(Br)cc1)c1nnc2n1CCCCC2	VP16 counter inconclusive
NNC(=S)Nc1ccc(OC(F)(F)F)cc1	RORgamma inh inconclusive, ELG1 repair inh inconclusive, VP16 counter inconclusive
N#CCCn1cc(/C=N/NC(N)=S)c(-c2ccc(Br)cc2)n1	RORgamma inh 0.224µM, ELG1 repair inh inconclusive, VP16 counter 0.501µM
Cc1ccc(OCCCCn2cnc3ccccc32)cc1	ELG1 repair inh inconclusive
COc1ccc(CN(C)Cc2nc3scc(-c4ccccc4)c3c(=O)[nH]2)cc1OC	RORgamma inh 1.4µM, ELG1 repair inh 16µM, VP16 counter 2.5µM
O=C(NC(=S)Nc1nc(-c2ccccc2)cs1)c1cccs1	ELG1 repair inh inconclusive
COc1ccc(OC)c(S(=O)(=O)N2CCC(C(=O)NCc3ccc4c(c3)OCO4)CC2)c1	none (no result: Coupling enz)
CCOC(=O)C1=C(c2ccccc2)NC(=S)NC1C (stereo not given)	RORgamma inh 10µM, VP16 counter inconclusive
Cc1ccc(C)o1	none (no result: Coupling enz, ELG1 repair inh, TSHR antag)
COc1cc(/C=N/n2c(C3CCCCC3)n[nH]c2=S)ccc1O	ELG1 repair inh inconclusive
